A selection: hits, their analogues and other compounds. The true share with any hit is near 3.3%.
PLK1 PBD block – inhibitors of human PLK1 polo-box domain binding. P53350. Plk1 PBD binding of FITC phosphopeptide, fluorescence polarization. Potency, µM, without a hit: max response, negative = inhibition, hits mostly inhibitors. 360,000 compounds, 2.8% hits; note: potency is the fitted concentration of half-maximal effect; series mostly up to about 57 µM; nearly all actives have a fitted effect of over 65% in size
USP1 inh – inhibitors of human USP1/UAF1 deubiquitinase; 390,000 compounds, 0.23% hits; recombinant USP1/UAF1, Ub-Rhodamine cleavage fluorescence; Potency, µM (doses to about 57.1 µM), for inactives: top-dose activity change, negative = inhibition, hits mostly inhibitors; note: potency is the fitted concentration of half-maximal effect; nearly all actives have a fitted effect of over 60% in size
Target sequence (O94782 whole entry, looked up): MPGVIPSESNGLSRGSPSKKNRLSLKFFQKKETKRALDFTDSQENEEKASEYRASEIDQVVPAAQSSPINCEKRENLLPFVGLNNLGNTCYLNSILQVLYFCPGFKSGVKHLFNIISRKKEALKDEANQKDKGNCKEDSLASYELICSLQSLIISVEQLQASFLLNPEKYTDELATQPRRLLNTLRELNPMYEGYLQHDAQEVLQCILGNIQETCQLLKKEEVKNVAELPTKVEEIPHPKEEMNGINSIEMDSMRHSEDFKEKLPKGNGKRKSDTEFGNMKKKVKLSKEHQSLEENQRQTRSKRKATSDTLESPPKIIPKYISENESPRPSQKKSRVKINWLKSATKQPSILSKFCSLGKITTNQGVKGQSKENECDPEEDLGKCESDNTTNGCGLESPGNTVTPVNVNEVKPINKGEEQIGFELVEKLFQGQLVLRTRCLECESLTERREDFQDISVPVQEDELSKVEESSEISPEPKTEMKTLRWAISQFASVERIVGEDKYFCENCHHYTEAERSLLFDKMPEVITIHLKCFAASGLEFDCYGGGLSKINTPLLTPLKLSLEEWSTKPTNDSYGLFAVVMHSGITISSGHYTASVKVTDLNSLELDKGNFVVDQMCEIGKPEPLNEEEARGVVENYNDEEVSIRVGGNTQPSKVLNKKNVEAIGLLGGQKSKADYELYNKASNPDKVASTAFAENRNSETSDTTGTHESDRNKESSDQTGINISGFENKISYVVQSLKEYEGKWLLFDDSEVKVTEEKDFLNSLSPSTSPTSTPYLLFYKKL
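USP1/UAF1 complex at 1 nM was preincubated with compound for 15 min at room temperature, then Ub-Rho substrate (150nM final) was added. Fluorescence (480/540 nm) was read kinetically, 6 reads every 60 seconds.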
USP2a inh – blocks human ubiquitin-specific protease USP2a; USP2 core, Ub-CHOP2 coupled fluorogenic reporter, 485/531; Potency, µM (doses to about 38.3 µM), without a hit: top-dose activity change, negative = inhibition, usual class: inhibitors; 330,000 compounds, 0.01% hits;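 note: potency is the fitted concentration of half-maximal effect; plate controls were DMSO wells for no effect and full inhibition by NEM control for full effect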
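USP2 core (10nM final) preincubated 30min RT with compound in 20mM Tris-HCl pH 8.0, 2mM CaCl2, 2mM beta-mercaptoethanol, 0.05% CHAPS; 25nM Ub-CHOP2 plus 25nM reporter substrate added, fluorescence (Ex485/Em531) read after 60min.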
WRN inhibitor – inhibitors of human WRN helicase | WRN helicase unwinding, fluorescent forked duplex, kinetic | Potency, µM (titrated, usually from 114 µM), without a hit: at the highest dose activity change, negative = inhibition, actives largely listed as inhibitors | Q14191 | 360,000 compounds, 0.46% hits | AID 651768; note: potency is the fitted concentration of half-maximal effect; nearly all actives have a fitted effect of over 55% in size
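Kinetic fluorescence helicase assay: unwinding of a quenched forked DNA duplex (100 nM final) with 2 mM ATP final raises red fluorescence (525/598 nm). Compounds sat 15 min at room temperature with 20 nM WRN beforehand.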
PI5P4Ka inh – blocks human PI5P4K alpha kinase activity | P48426 | PI5P4Kalpha enzyme, ADP-Glo luminescence, 60 min; active compounds read low | max response, % | 330,000 compounds, 1.2% hits; active = max response of -50% or lower; inconclusive = between -30% and -50%; inactive = -30% or higher; note: value at the top dose of about 77 µM
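Quantitative HTS of the MLSMR library against PI5P4Kalpha with substrate. ATP added last at 5 microM final; room temperature, 60 minutes. Remaining ATP depleted, ADP converted and read as luminescence.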
TbPYK inh – confirmation of Trypanosoma brucei pyruvate kinase inhibitors. shares compounds with PLK1 PBD block. recombinant TbPYK, Kinase-Glo ATP luminescence. Potency, µM (highest dose often 76.9 µM), for inactives: at the highest dose activity change, negative = inhibition, hits mostly inhibitors. 890 compounds, 67% hits. AID 720569; note: potency is the fitted concentration of half-maximal effect; nearly all actives have a fitted effect of over 70% in size
TbPYK ADP-Glo – inhibits T. brucei pyruvate kinase in orthogonal ADP-Glo assay. shares compounds with PLK1 PBD block. recombinant TbPYK, ADP-Glo luminescence, 60 min. Potency, µM (top dose mostly 76.9 µM), for the others: at the highest dose activity change, negative = inhibition, usual class: inhibitors. 890 compounds, 62% hits. AID 720584; note: potency is the fitted concentration of half-maximal effect; nearly all actives have a fitted effect of over 75% in size
The depositor's hits bear a star; ? = inconclusive; . = no result shown; [ ] = another dose, or the depositor's remark. Unless noted, calls come from the whole dose curve; as a rule, active = well fitted curve in the direction sought with a large enough effect; inconclusive = small, poorly fitted or top-dose-only effect, or another doubt; inactive = no such curve, though single readings can be large; an effect the other way counts as inactive or inconclusive. Unless noted, % is set by controls: 0 for no effect and ±100 for the full control effect.

SMILES	PLK1 PBD block	USP1 inh	USP2a inh	WRN inhibitor	PI5P4Ka inh	TbPYK inh	TbPYK ADP-Glo
COc1cccc(-c2nc(SCC(=O)NC3CCCC3)c(-c3ccccc3)[nH]2)c1	.	-9%	.	.	.	.	.
COc1ccc(CCNC(=O)/C=C/c2ccco2)cc1	0%	-10%	1%	-12%	-17	?	?
CCOc1ccc(C(=O)Nc2cc(-c3ccccc3)no2)cc1	.	-16%	.	.	.	.	.
CCc1nnc(NC(=O)c2ccc(Cl)c(S(=O)(=O)N3CCc4ccccc4C3)c2)s1	-9%	-8%	1%	4%	-6	.	.
COc1ccc(OC)c(C2NC(=O)c3sc(=S)n(-c4ccccc4)c3N2)c1 (stereo unspecified)	?	-10%	0%	-8%	.	2µM*	2.5µM*
CC(=O)N1CCN(c2ccc(NCc3ccccc3)cc2)CC1	1%	-10%	3%	9%	.	.	.
O=C(NCc1ccccc1)c1ccc(CS(=O)(=O)c2c(Cl)cccc2Cl)o1	.	3%	.	.	.	.	.
C#CCNC(=O)C1=C[C@@H](c2ccccc2)C[C@@H](OCCCCO)O1	-10%	?	.	2%	1	.	.
Cc1ccc(N2NC(=O)/C(=C/c3ccc(-c4ccc(Cl)c(C(=O)O)c4)o3)C2=O)cc1C	?	-23%	-1%	-19%[11.6 µM]	-17	.	.
O=C(NCc1ccccc1Cl)C(=O)NCC1OCCN1S(=O)(=O)c1ccc(F)cc1 (stereo unspecified)	-12%	0%	0%	?	-17	18µM*	32µM*
CC1(C)Cc2c(sc(NC(=O)Cc3ccccc3)c2C#N)CO1	?	-16%	-6%	-4%	-3	.	.
Cc1nc(N2CCCC2)c2c(C(=O)N3CCN(c4cc(Cl)ccc4C)CC3)c(C)oc2n1	.	-24%	.	.	.	.	.
O=C1NC2(CCCCC2)C(=O)N1/N=C/c1ccccc1Br	-4%	-12%	-1%	3%	-6	.	.
O=[N+]([O-])c1cnc(Sc2ccncn2)c([N+](=O)[O-])c1	1.2µM*	-21%	.	-27%	-74*	-90%	?
CCOc1cc(/C=N/N=C2/NC(=O)C(CC(=O)O)S2)ccc1OCc1ccc(Cl)cc1 (stereo unspecified)	?	-18%	5%	-11%	3	16µM*	32µM*
Nc1nc2ccc([N+](=O)[O-])c(N)c2s1	11µM*	-2%	0%	-21%	-58*	?	32µM*
CCCC(C)c1nnc(NC(=O)c2cc(C(=O)OC)cc([N+](=O)[O-])c2)s1 (stereo unspecified)	6µM*	-22%	1%	-4%	.	3.5µM*	14µM*
CC1CN2C(c3ccc([N+](=O)[O-])cc3)=CSC2=N1 (stereo unspecified)	?	-15%	4%	-20%	-30	6.3µM*	13µM*
CCOC(=O)CNC(=O)CSc1nnc(-c2ccco2)n1Cc1ccco1	-5%	-16%	-2%	0%	.	3.5µM*	14µM*
C[C@H](NC(=O)OC(C)(C)C)c1nnc(SCc2ccc(Cl)cc2Cl)o1	.	-24%	.	.	.	.	.
Cc1ccc(-c2cn3c(n2)sc2cc(C(=O)N4CCCCC4)ccc23)cc1	.	-14%	.	.	.	.	.
Cc1cc(C)c(S(=O)(=O)/N=C2/C=C(Sc3ncn[nH]3)C(=O)c3ccccc32)cc1C	0.84µM*	1.3µM*	0%	22µM*	-80*	1.4µM*	2.5µM*
CC1CCN(C(=O)CN2c3ccc(Br)cc3-c3ccccc3S2(=O)=O)CC1	.	-11%	.	.	.	.	.
CCOC(=O)c1[nH]c2c(c1Cc1ccccc1)C(=O)CC(c1ccccc1)C2 (stereo unspecified)	.	2%	.	.	.	.	.

Source: PubChem BioAssay
